Records with an inconclusive call do not appear. Calls of active or inactive are those of the source. Unless noted, the call rests on the fitted dose curve; in most records, active means well fitted curve in the direction sought with a large enough effect in the repeat runs; inconclusive means weak or mixed curves; inactive means no such curve, though single readings can be large; an effect the other way counts as inactive or inconclusive.
Assays:
[1] = qHTS assay to identify small molecule agonists of the estrogen receptor alpha (ER-alpha) signaling pathway in the presence of an antagonist - cell viability counter screen (AID 1259386);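 further: series mostly up to about 92 µM; cells exposed to compounds for 22 h at 37 °C before the viability read; nearly all actives have a fitted effect of over 30% in size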
Summary of the method: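 VM7Luc4E2 cells (endogenous full-length ER-alpha, 4×ERE-luciferase) were held 5 days in phenol red-free medium with 10% charcoal-stripped FBS, plated, then given 10.0nM ICI-182,780 and compounds at 15 concentrations for 22hr at 37C; viability read by CellTiter-Fluor fluorescence.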

[2] = biological target: Progesterone receptor (Homo sapiens) (UniProt P06401); experiment: qHTS assay to identify small molecule agonists of the progesterone receptor (PR) signaling pathway (AID 1346784; calls by dose curve; further: nearly all actives have a fitted effect of over 30% in size)
Chain of Progesterone receptor (Homo sapiens) (P06401 whole entry, looked up): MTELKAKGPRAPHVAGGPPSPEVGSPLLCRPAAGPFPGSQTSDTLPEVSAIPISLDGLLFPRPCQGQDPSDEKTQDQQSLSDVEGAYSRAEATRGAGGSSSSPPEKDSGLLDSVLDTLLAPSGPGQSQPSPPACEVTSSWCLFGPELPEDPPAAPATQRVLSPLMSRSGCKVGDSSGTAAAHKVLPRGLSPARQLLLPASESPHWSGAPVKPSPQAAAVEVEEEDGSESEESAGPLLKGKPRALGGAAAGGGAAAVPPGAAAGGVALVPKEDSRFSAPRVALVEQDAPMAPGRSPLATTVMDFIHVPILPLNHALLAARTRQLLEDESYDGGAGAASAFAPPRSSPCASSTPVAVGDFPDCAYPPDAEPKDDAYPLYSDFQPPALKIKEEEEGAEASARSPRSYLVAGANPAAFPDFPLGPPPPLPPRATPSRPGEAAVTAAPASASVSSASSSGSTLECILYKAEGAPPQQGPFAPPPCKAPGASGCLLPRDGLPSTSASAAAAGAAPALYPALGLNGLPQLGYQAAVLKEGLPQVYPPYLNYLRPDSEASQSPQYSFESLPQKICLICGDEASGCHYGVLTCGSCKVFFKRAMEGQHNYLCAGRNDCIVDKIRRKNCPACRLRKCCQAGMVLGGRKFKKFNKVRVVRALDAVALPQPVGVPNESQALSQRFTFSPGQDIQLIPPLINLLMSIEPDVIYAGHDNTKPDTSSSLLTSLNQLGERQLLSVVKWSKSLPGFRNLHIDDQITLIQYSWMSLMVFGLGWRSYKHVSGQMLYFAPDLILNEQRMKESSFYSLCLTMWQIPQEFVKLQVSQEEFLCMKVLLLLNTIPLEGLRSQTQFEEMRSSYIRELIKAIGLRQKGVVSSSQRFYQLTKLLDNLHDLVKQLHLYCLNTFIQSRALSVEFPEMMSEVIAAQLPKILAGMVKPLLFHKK
Summary of the method: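 PR-UAS-bla HEK 293T cells carrying a UAS-driven beta-lactamase reporter were seeded in medium with 2% charcoal-stripped FBS, preincubated 6 hr at 37C, then exposed to compounds in DMSO for 16 hr; agonism was read by LiveBLAzer B/G FRET fluorescence.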

[3] = biological target: Progesterone receptor (Homo sapiens) (UniProt P06401); experiment: qHTS assay to identify small molecule antagonists of the progesterone receptor (PR) signaling pathway (AID 1346795; active means well fitted inhibition curve with a large enough effect in the signal ratio in the repeat runs, not every such curve was filed as active; the % refers to the signal ratio)
Summary of the method: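 PR-UAS-bla HEK293T cells carrying a UAS-driven beta-lactamase reporter were plated in medium with 2% charcoal-stripped FBS and rested 6 hr at 37C. Compounds were added with 1 nM R5020 (final) for 16 hr, then FRET substrate loaded 2 hr at room temperature.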

[4] = qHTS assay to identify small molecule antagonists of the progesterone receptor (PR) signaling pathway - cell viability counter screen (AID 1346798); further: series mostly up to about 92 µM; nearly all actives have a fitted effect of over 50% in size
Summary of the method: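 PR-UAS-bla HEK293T cells in medium with 2% charcoal-stripped FBS were treated with compounds plus R5020 for 16 hr at 37C. Cell viability was then read by CellTiter-Glo luminescence after 30 min at room temperature in the same wells.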

[5] = qHTS assay to identify small molecule agonists of the progesterone receptor (PR) signaling pathway - cell viability counter screen (AID 1346799; calls by dose curve; further: nearly all actives have a fitted effect of over 45% in size)
Summary of the method: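 PR-UAS-bla HEK293T cells, 3,000 per well in medium with 2% charcoal-stripped FBS, were preincubated 6 hr at 37C, then exposed to compounds for 16 hr; viability was read as CellTiter-Glo luminescence after 30 min at room temperature.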

[6] = qHTS assay to identify small molecule antagonists of the TGF-beta/Smad signaling pathway - cell viability counter screen (AID 1346824); further: nearly all actives have a fitted effect of over 50% in size
Summary of the method: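 SBE-bla HEK 293T cells were plated overnight at 37 C, then given compounds in DMSO plus TGF-beta1 (added as 0.25 ng/mL solution) for 5 hr. After the bla read, CellTiter-Glo was added to the same wells and luminescence read after 30 min at room temperature.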

[7] = qHTS assay to identify small molecule agonists of the TGF-beta/Smad signaling pathway - cell viability counter screen (AID 1346829); further: top concentration of the series differs between compounds; nearly all actives have a fitted effect of over 45% in size
Summary of the method: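 SBE-bla HEK 293T cells plated overnight, compound exposure 5 hr at 37 C. Viability read in the same wells by CellTiter-Glo luminescence after 30 min at room temperature, following the beta-lactamase read.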

[8] = qHTS assay to identify small molecule agonists of the TGF-beta/Smad signaling pathway (AID 1346859; active means well fitted activation curve with a large enough effect in the signal ratio in the repeat runs, not every such curve was filed as active; the % refers to the signal ratio; further: series mostly up to about 77 µM)
Summary of the method: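 HEK 293T cells stably carrying a beta-lactamase reporter driven by the Smad binding element were seeded overnight, exposed to DMSO-dissolved compounds for 5 hr at 37 C, 5% CO2, then loaded with FRET substrate for 2 hr at room temperature.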

[9] = biological target: Thyrotropin-releasing hormone receptor (Homo sapiens) (UniProt P34981); experiment: qHTS assay to identify small molecule antagonists of the thyrotropin-releasing hormone receptor (TRHR) signaling pathway (AID 1346877; active means well fitted inhibition curve with a large enough effect in the repeat runs, not every such curve was filed as active; further: series mostly up to about 51 µM)
Chain of Thyrotropin-releasing hormone receptor (Homo sapiens) (P34981 whole entry, looked up): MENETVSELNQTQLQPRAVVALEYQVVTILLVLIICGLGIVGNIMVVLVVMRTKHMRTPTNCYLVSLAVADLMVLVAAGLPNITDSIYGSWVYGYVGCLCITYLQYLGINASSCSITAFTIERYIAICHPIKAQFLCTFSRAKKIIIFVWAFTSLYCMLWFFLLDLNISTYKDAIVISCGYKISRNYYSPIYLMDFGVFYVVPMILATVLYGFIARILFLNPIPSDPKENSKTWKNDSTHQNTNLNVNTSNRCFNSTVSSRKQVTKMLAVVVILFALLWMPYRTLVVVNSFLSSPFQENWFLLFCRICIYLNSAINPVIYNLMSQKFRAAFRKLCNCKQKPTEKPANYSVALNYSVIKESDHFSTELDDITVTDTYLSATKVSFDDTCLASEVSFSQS
Summary of the method: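 TRHR-expressing HEK293 cells were seeded, cultured 18 h at 37 °C, then loaded with calcium dye for 2 h. Compounds were pre-incubated 5 min at room temperature before 1 nM TRH (final) was added, and kinetic fluorescence was recorded for 3 min.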

[10] = biological target: Thyrotropin-releasing hormone receptor (Homo sapiens) (UniProt P34981); experiment: qHTS assay to identify small molecule agonists of the thyrotropin-releasing hormone receptor (TRHR) signaling pathway (AID 1346891; calls by dose curve; further: series mostly up to about 58 µM)
Summary of the method: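 TRHR-expressing HEK293 cells were plated 18 h at 37 °C/5% CO2, loaded with calcium dye 2 h at 37 °C, then given compound in DMSO; fluorescence was read kinetically for 3 min at 1 s intervals.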
On the % scale 0 is the no-effect control and ±100 the full control effect.

Cc1ccccc1CO[C@@H]1C[C@@]2(C(C)C)CC[C@]1(C)O2
inactive: Potency [1] | Potency [2] | Potency [3] | Potency [4] | Potency [5] | Potency [6] | outcome [7] | outcome [8] | outcome [9] | outcome [10]

C=C(C)CN(CC)c1c([N+](=O)[O-])cc(C(F)(F)F)cc1[N+](=O)[O-]
inactive: Potency [1] | Potency [2] | Potency [3] | Potency [4] | Potency [5] | Potency [6] | outcome [7] | outcome [8] | outcome [9] | outcome [10]

ClCCOCOCCCl
inactive: Potency [1] | Potency [2] | Potency [3] | Potency [4] | Potency [5] | Potency [6] | outcome [7] | outcome [8] | outcome [9] | outcome [10]

CN1CCC(N(Cc2ccccc2)c2ccccc2)CC1
inactive: Potency [1] | Potency [2] | Potency [3] | Potency [4] | Potency [5] | Potency [6] | outcome [7] | outcome [8] | outcome [9] | outcome [10]

COc1cc(OC)nc(Sc2cccc(Cl)c2C(=O)O)n1
inactive: Potency [1] | Potency [2] | Potency [3] | Potency [4] | Potency [5] | Potency [6] | outcome [7] | outcome [8] | outcome [9] | outcome [10]

O=C1CN=C(c2ccccc2)c2cc([N+](=O)[O-])ccc2N1
inactive: Potency [1] | Potency [2] | Potency [3] | Potency [4] | Potency [5] | Potency [6] | outcome [7] | outcome [8] | outcome [9] | outcome [10]

CC(C=O)Cc1ccc2c(c1)OCO2 (configuration not stated)
inactive: Potency [1] | Potency [2] | Potency [3] | Potency [4] | Potency [5] | Potency [6] | outcome [7] | outcome [8]

CCS(=O)(=O)CCSP(=O)(OC)OC
inactive: Potency [1] | Potency [2] | Potency [3] | Potency [4] | Potency [5] | Potency [6] | outcome [7] | outcome [8]

Cc1cnc[nH]1
inactive: Potency [1] | Potency [2] | Potency [3] | Potency [4] | Potency [5] | Potency [6] | outcome [7] | outcome [8] | outcome [9] | outcome [10]

O=C1c2ccccc2C(=O)c2ccccc21
inactive: activity change, negative = cytotoxicity [1] 2.11% [at 19 µM] | activation [2] -0.0487% [at 19 µM] | activity change, negative = inhibition [3] 12.9% [at 18.9 µM] | activity change, negative = cytotoxicity [4] 9.36% [at 18.9 µM] | activity change, negative = cytotoxicity [5] 2.43% [at 19 µM] | viability change, negative = cytotoxic [6] -2.72% [at 15.8 µM] | activity change, negative = cytotoxicity [7] -4.2% [at 15.8 µM] | activation [8] -3.6% [at 15.8 µM] | activity, negative = inhibition [9] -1.2% [at 10.5 µM] | activation [10] -0.0612% [at 11.8 µM]

C[C@]12CC[C@H]3[C@@H](CC=C4C[C@@H](O)CC[C@@]43C)[C@@H]1CC[C@@H]2O
inactive: Potency [1] | Potency [2] | Potency [3] | Potency [4] | Potency [5] | Potency [6] | outcome [7] | outcome [8]

O=[N+]([O-])c1cccc(O)c1
inactive: Potency [1] | Potency [2] | Potency [3] | Potency [4] | Potency [5] | Potency [6] | outcome [7] | outcome [8] | outcome [9] | outcome [10]

CC(=O)C(Cl)Cl
inactive: Potency [1] | Potency [2] | Potency [3] | Potency [4] | Potency [5] | Potency [6] | outcome [7] | outcome [8]

— PubChem BioAssay (Tox21)
